For test [1], the target named is Aldehyde dehydrogenase, mitochondrial (Homo sapiens) (UniProt P05091). Kind of test: qHTS for Inhibitors of the Aldehyde Dehydrogenase Family (ALDH2) Primary screen (AID 2061308).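 Further: plate controls were vehicle for no effect and reference inhibitor for full effect; nearly all actives have a fitted effect of over 55% in size.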
In test [2] the target is Retinaldehyde dehydrogenase 3 (Homo sapiens) (UniProt P47895). The test is described as follows: qHTS for Inhibitors of the Aldehyde Dehydrogenase Family (ALDH1A3) Validation screen (AID 2061312; further: nearly all actives have a fitted effect of over 45% in size; further: potency means the concentration at half of the fitted maximal effect; on activity change, negative = inhibition: on the % scale 0 is the no-effect control and ±100 the full control effect). (In general: Quantitative high-throughput screening tests each substance at several concentrations.)
Test [3] has the same target. The test is described as follows: qHTS for Inhibitors of the Aldehyde Dehydrogenase Family (ALDH1A3) Primary screen (AID 2061315).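 Further: plate controls were DMSO vehicle for no effect and reference inhibitor for full effect.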
Test [4] in a line: BET inhibitor-based combinations targeting novel dependencies in MECOM-rearranged (r) AML: SET-2 cell line (AID 2202231). Further: potency means the concentration at half of the fitted maximal effect; nearly all actives have a fitted effect of over 35% in size. The conditions noted are these: SET-2 AML cells viability, CellTiter-Glo luminescence, 48 h; viability: stronger effect = lower value, concentration not given here. A digest of the protocol: (§1)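 Readout: CellTiter-Glo luminescence. Exposure: 48 h, 11 concentrations, 500 cells/well. Metric: AUC and within-line Z-AUC after DMSO/empty-well normalization.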

The nature of test [5]: BET inhibitor-based combinations targeting novel dependencies in MECOM-rearranged (r) AML: OCI-AML3 cell line (AID 2202232). Further: potency means the concentration at half of the fitted maximal effect; nearly all actives have a fitted effect of over 35% in size. The conditions noted are these: Potency: OCI-AML3 viability. A digest of the protocol: as §1
Test [6] in a line: BET inhibitor-based combinations targeting novel dependencies in MECOM-rearranged (r) AML: MV-4-11 cell line (AID 2202233). Further: potency means the concentration at half of the fitted maximal effect; nearly all actives have a fitted effect of over 45% in size. A digest of the protocol:
(§2)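 Seeding density was 500 cells/well, and drug exposure lasted 48 hr under standard culture conditions. Read-out used CellTiter-Glo reagent with a 15 min room-temperature incubation before luminescence measurement; AUC and Z-AUC summarize the normalized responses.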

A short description of test [7]: BET inhibitor-based combinations targeting novel dependencies in MECOM-rearranged (r) AML: HNT-34 cell line (AID 2202234). Further: potency means the concentration at half of the fitted maximal effect; nearly all actives have a fitted effect of over 35% in size. A digest of the protocol:
as §2

Test [8] in a line: BET inhibitor-based combinations targeting novel dependencies in MECOM-rearranged (r) AML: UCSD-AML1 cell line (AID 2202235). Further: potency means the concentration at half of the fitted maximal effect; nearly all actives have a fitted effect of over 40% in size. A digest of the protocol:
as §2

The nature of test [9]: BET inhibitor-based combinations targeting novel dependencies in MECOM-rearranged (r) AML: AML-191 cell line (AID 2202236; further: potency means the concentration at half of the fitted maximal effect; nearly all actives have a fitted effect of over 35% in size). A digest of the protocol:
as §1

The nature of test [10]: BET inhibitor-based combinations targeting novel dependencies in MECOM-rearranged (r) AML: AML-194 cell line (AID 2202237; further: potency means the concentration at half of the fitted maximal effect; nearly all actives have a fitted effect of over 40% in size). A digest of the protocol:
as §1

Results on 25 molecules are retold here after PubChem BioAssay (NCATS).

Inconclusive results are not listed. Unmarked numbers belong to inactive results. Activity calls are given as the source filed them. The call rests on the fitted dose curve; in most records, active means well fitted curve in the direction sought with a large enough effect; inconclusive means small, poorly fitted or top-dose-only effect, or another doubt; inactive means no such curve, though single readings can be large; an effect the other way counts as inactive or inconclusive.

For the molecule `CCc1ccccc1OC[C@@H](O)CN[C@H]1CCCc2ccccc21`, the Potency result in test [1], in test [2] and in test [3] was “inactive” throughout.

Consider `CN(c1ccccc1CNc1nc(Nc2ccc3c(c2)CC(=O)N3)ncc1C(F)(F)F)S(C)(=O)=O`, for which the Potency result in [1], in [2] and in [3] was “inactive” each time.

For the molecule `CN(C)CCN(Cc1ccccc1)C(=O)c1cc(-c2ccc(F)cc2)n2nc(C(C)(C)C)cc2n1`, the Potency entry in [1], in test [2] and in [3] was “inactive” in each case.

As to `C[C@H]1[C@H](C)C[C@@H](C(=O)O)C2CC[C@]3(C)C(=CC[C@@H]4[C@@]5(C)CC[C@H](O)C(C)(C)[C@@H]5CC[C@]43C)[C@@H]21` (stereo not given in full), the Potency result in [1], in test [2] and in test [3] was “inactive” each time.

Regarding `COC(C)(C)CCn1nc(Nc2c(C)cccc2C)c2cnc(Nc3ccc(OCCN4CCCC4)c(F)c3)nc21`, the Potency entry in [1], in test [2] and in test [3] was “inactive” in each case. In addition, the Potency in [4] was 18.6 µM (active); in test [5], 20.9 µM (active); in [6], 5.25 µM (active); in test [7], 0.0661 µM (active); in test [8] it was 9.34 µM (active); in test [9] it was 14.8 µM (active).

In the case of `COc1ccc(N(C(=O)Nc2c(C)cccc2C)c2cc(Nc3ccc(N4CCN(C)CC4)cc3)ncn2)c(OC)c1`, the Potency result in [1], in test [2] and in [3] was “inactive” each time.

Take `COc1ccccc1OCCNCC(O)CCOc1cccc2[nH]c3ccccc3c12` (stereo not given): the Potency entry in [1], in test [2] and in test [3] was “inactive” in each case.

With `COc1c(Nc2ncc(Cl)c(N[C@H]3[C@@H](C(N)=O)[C@@H]4C=C[C@H]3C4)n2)ccc2c1CC[C@@H](N1CCOCC1)CC2`, the Potency entry in [1], in test [2] and in test [3] was “inactive” throughout.

In the case of `CC(C)(C)c1ccc(CN2CCN(C(c3ccccc3)c3ccc(Cl)cc3)CC2)cc1` (stereo not given), the Potency result in test [1] and in [3] was “inactive” each time. In addition, in [2], the Potency is 31.6 µM (active).

As to `O=C(NC1Cc2ccccc2N(C[C@@H](O)CO)C1=O)c1cc2cc(Cl)sc2[nH]1` (stereo not given in full), the Potency result in test [1], in test [2] and in test [3] was “inactive” each time.

As for `O=C(NC1CCN(CCCCC2(C(=O)NCC(F)(F)F)c3ccccc3-c3ccccc32)CC1)c1ccccc1-c1ccc(C(F)(F)F)cc1`, the Potency result in [1], in test [2] and in test [3] was “inactive” each time.

For `COc1ccc2cc1Oc1ccc(cc1)C[C@H]1c3c(cc4c(c3Oc3cc5c(cc3OC)CCN(C)[C@@H]5C2)OCO4)CCN1C`, the Potency entry in [1], in [2] and in [3] was “inactive” each time.

For `CN(C)Cc1ccc(-c2cnn3c(-c4cccc(NC(=O)c5cccc(C(F)(F)F)c5)c4)ccnc23)cc1`, the Potency result in test [1], in [2] and in test [3] was “inactive” each time.

On to `NC(=O)C(CCC(F)(F)F)N(Cc1ccc(-c2ncon2)cc1F)S(=O)(=O)c1ccc(Cl)cc1` (stereo not given), for which the Potency entry in [1], in test [2] and in test [3] was “inactive” each time.

As for `CC(C)(C(=O)NCC(F)(F)C(F)(F)F)C(=O)NC1C(=O)Nc2ccccc2-c2ccccc21` (stereo not given), the Potency entry in test [1], in test [2] and in test [3] was “inactive” in each case.

Regarding `CC(C)C1CCC(C(=O)N[C@@H](Cc2ccccc2)C(=O)O)CC1` (stereo not given in full), the Potency entry in test [1], in test [2] and in test [3] was “inactive” each time.

For the molecule `Cn1ncc(Cl)c1-c1cc(C(=O)N[C@H](CN)Cc2ccc(F)c(F)c2)sc1Cl`, the Potency entry in [1], in [2] and in test [3] was “inactive” in each case. The Potency in test [4] is 20.9 µM (active); in [5] it was 18.6 µM (active); in test [6], 16.6 µM (active); in [7], 16.6 µM (active); in test [8] it was 13.2 µM (active); in [9], 26.3 µM (active). In addition, the Potency in test [10] is 16.6 µM (active).

As for `Cc1cnc(Nc2ccc(CN3CCOCC3)cc2)nc1Nc1cccc(S(=O)(=O)NC(C)(C)C)c1`, the Potency entry in test [1], in test [2] and in [3] was “inactive” in each case. Moreover, the Potency was 2.63 µM (active) in [4]; 2.63 µM (active) in [5]; 0.417 µM (active) in [6]; 1.18 µM (active) in test [7]; 1.48 µM (active) in test [8]; 2.63 µM (active) in [9]. The Potency in test [10] was 2.35 µM (active).

Take `CC[C@H](/C=C/[C@@H](C)[C@H]1CC[C@H]2[C@@H]3CC=C4C[C@@H](O)CC[C@]4(C)[C@H]3CC[C@]12C)C(C)C`: the activity change, negative = inhibition in test [1] was -2.53% [at 5.59 µM]; in [2], -13.7% [at 9.14 µM]; in test [3] it was 15.3% [at 5.59 µM].

Consider `O=C(c1ccccc1)c1ccc2nc(NC(=O)c3csc(C4CCN(c5ncnc6ccsc56)CC4)n3)[nH]c2c1`, for which the Potency result in test [1], in [2] and in test [3] was “inactive” each time.

`CCc1cnn2c(NCc3ccc[n+]([O-])c3)cc(N3CCCCC3CCO)nc12` (stereo not given): the Potency entry in test [1], in test [2] and in test [3] was “inactive” in each case.

In the case of `Fc1ccc(C2CCNC[C@H]2COc2ccc3c(c2)OCO3)cc1` (stereo not given in full), the Potency result in test [1], in test [2] and in [3] was “inactive” throughout.

For `NC(=O)N1CCC(CC(=O)N2CCC(C3c4ncc(Br)cc4CCc4cc(Cl)cc(Br)c43)CC2)CC1` (stereo not given), the Potency result in test [1], in test [2] and in [3] was “inactive” each time.

For `Fc1ccc(-n2cc(CCCCN3CCC4(CC3)OCc3ccccc34)c3ccccc32)cc1`, the Potency result in test [1], in test [2] and in [3] was “inactive” throughout.

On to `CCN(CC)CCN(Cc1ccc(-c2ccc(C(F)(F)F)cc2)cc1)C(=O)Cn1c(SCc2ccc(F)cc2)nc(=O)c2c1CCC2`, for which the Potency result in test [1], in test [2] and in test [3] was “inactive” each time.
